This passage reports survival results from PubChem BioAssay AID463173 (ICCB-Longwood Screening Facility, Harvard Medical School, 2010).

SMILES strings stand for the structures. Hit rate of the full screen: of about 52,000 compounds, about 4,300 (8.3%) were called active. No stated cut-off is given here; in the data, active means survival mostly below about 52% (no sharp cut-off); inactive means mostly above about 56%. Many of the other results were omitted from the sample, so actives are more common in it than they were.

The subject of the experiment is DeltatarO mutant. The experiment can be described thus: S. aureus survival, RN4220 and DeltatarO strains – OD600, teichoic acid synthesis inhibitors, primary screen (AID 463173). The conditions noted are these: S. aureus RN4220 wild type/DeltatarO growth, OD600, 18 h, hits give low values, screened at 18.75 µg/mL (by protocol).
Regarding `CN(Cc1ccccc1)C(=O)CSc1nc2ccccc2n1Cc1ccccc1F`, the survival was 86% (inactive).

For the compound `CCOc1ccccc1CNC(=O)CN1C(=O)CCCc2ccccc21`, the survival is 86% (inactive).

For `Cc1ccc(CSc2n[nH]c(-c3ccccc3O)n2)cc1`, the survival is 62% (inactive).

Regarding `Cc1ccc(-c2nc3cccnc3s2)cc1NC(=O)C(C)C`, the survival is 112% (inactive).

On to `O=C(CCOc1ccccc1)N(Cc1cccnc1)c1nc2c(F)cc(F)cc2s1`, for which the survival was 97% (inactive).

On to `CC1CCc2nc3ncn(Cc4cccc(F)c4)c(=O)c3cc2C1` (stereo unspecified), for which the survival was 102% (inactive).

Consider `COc1ccc(NC(=O)CSc2c3c(nc4ccc(Cl)cc24)CCCC3)cc1Cl`, for which the survival was 55% (inactive).

In the case of `CCCCN(c1ccccc1)S(=O)(=O)c1cc2c3c(c1)C(C)C(=O)N3CCC2` (stereo unspecified), the survival is 69% (inactive).

With `Cc1cccc(OCC(=O)N2CCC(c3nc4ccccc4o3)CC2)c1C`, the survival was 81% (inactive).

`Cc1ccc2c(CN3CCN(Cc4ccccc4Cl)CC3)cc(=O)oc2c1`: the survival was 43% (inactive).

As to `Cc1ccccc1NC(=O)c1c(NC(=O)c2ccco2)sc2c1CCC(C(C)(C)C)C2` (stereo unspecified), the survival was 74% (inactive).

As for `Cc1nn(CC(=O)NCc2ccccc2Br)c(=O)c2cc3occc3n12`, the survival is 132% (inactive).

Turning to `CC(C)(O)C1Cc2cc(/C=C/C(=O)O)c(O)cc2O1` (stereo unspecified), the survival is 88% (inactive).

As to `Cc1cc(C)n(CCC(=O)Nc2ccc(Cl)cc2)n1`, the survival is 87% (inactive).

`Cc1cc(Cl)ccc1NC(=O)CN(c1ccccc1Br)S(C)(=O)=O`: the survival was 55% (inactive).

On to `Cc1ccc(CN(C(=O)COc2ccc(Cl)c(C)c2)c2ccccn2)o1`, for which the survival was 52% (inactive).

As to `Cn1cnc(S(=O)(=O)N2CCC(C(=O)N3CCN(c4ccc(Cl)cc4)CC3)CC2)c1`, the survival was 37% (active).

Consider `COC(=O)c1c(C)sc(-c2c(-c3ccc(OC)c(F)c3)[nH]c3c2c(=O)n(C)c(=O)n3C)c1O`, for which the survival is 120% (inactive).

Consider `CCCCn1c(=NC(=O)c2c(-c3c(F)cccc3Cl)noc2C)c(C(=O)OCC)cc2c(=O)n3ccccc3nc21`, for which the survival was 170% (inactive).

With `Cc1ccc(OCc2n[nH]c(=S)n2C2CCCCC2)cc1`, the survival is 99% (inactive).

Consider `CC(C(=O)Nc1ccc(F)c(Cl)c1)N1Cc2ccccc2C1=O` (stereo unspecified), for which the survival was 8% (active).

With `Cc1cccc(OCC(=O)Nc2ccc(S(=O)(=O)Nc3onc(C)c3C)cc2)c1C`, the survival is 40% (active).

For `COc1cc(NC(=O)N2CCN(c3cc(-c4noc(C)n4)ccc3C)CC2)cc(OC)c1OC`, the survival was 55% (inactive).

Consider `COc1ccc(C(=O)Nc2nc3c(s2)CCc2cc(OC)ccc2-3)cc1`, for which the survival was 35% (active).

`CCNc1nc(NCC)nc(N(n2cnnc2)S(=O)(=O)c2ccc(C)cc2)n1`: the survival was 1% (active).

In the case of `CCc1c(C)sc(NC(=O)c2cc(-c3ccc(OC)cc3)on2)c1C#N`, the survival was 50% (active).

`CCOC(=O)c1ccc(NC(=O)Cn2nc3c4ccccc4n(Cc4cccc(F)c4)cc-3c2=O)cc1`: the survival was 82% (inactive).

Turning to `O=C(NCCC1=CCCCC1)c1ccc2c(c1)ncn2-c1cccc(Cl)c1`, the survival was 98% (inactive).

With `COc1ccccc1N(CC(=O)NCCSc1ccccc1)S(=O)(=O)c1ccc(C)cc1`, the survival is 62% (inactive).

Turning to `Cn1c(=O)c2c(-c3ccccc3)n3c(c2n(C)c1=O)C(c1ccccc1[N+](=O)[O-])Nc1ccccc1-3` (stereo unspecified), the survival was 79% (inactive).

With `O=C(NCCc1ccc(Cl)cc1)c1ccc2c(c1)N(Cc1cccc(Cl)c1)C(=O)c1ccccc1S2(=O)=O`, the survival is 117% (inactive).

With `CCSc1nc2c([nH]c3ccccc32)c(=O)n1-c1ccc(OC)cc1`, the survival is 46% (active).

For `CCOc1ccccc1CNC(=O)c1cnn(-c2ccc(C)cc2)c1-n1cccc1`, the survival was 37% (active).

Turning to `COc1ccc(NC(=O)N(Cc2nnc3n2CCCCC3)c2ccc(OC)c(Cl)c2)cc1`, the survival is 60% (inactive).

With `O=C(COCc1cc(-c2ccc3c(c2)OCO3)on1)NCc1ccc(F)cc1`, the survival is 85% (inactive).

With `O=C(NCc1ccccc1)C1CCCN(c2ncccn2)C1` (stereo unspecified), the survival is 88% (inactive).

For the compound `COc1ccc(CNC(=O)c2cc3cc(C)ccc3n2C)cc1`, the survival is 74% (inactive).

Turning to `CCc1ccc(CNC(=O)c2cnc(N3CCCCC3)c3ccccc23)cc1`, the survival is 94% (inactive).

Regarding `CCOC(=O)CSc1nc2sc3c(c2c(=O)n1CC)CCCC3`, the survival was 58% (inactive).

On to `Cc1cccc(CSc2ncc(Cl)c(C(=O)Nc3nnc(C)s3)n2)c1`, for which the survival was 73% (inactive).

In the case of `COc1ccc2nc(NC(=O)c3nc(S(=O)(=O)Cc4ccccc4)ncc3Cl)sc2c1`, the survival is 77% (inactive).

On to `Cc1ccccc1OCCSc1nc2ccc(NC(=O)c3ccco3)cc2s1`, for which the survival was 25% (active).

As for `Cc1nn(C(C)C(=O)Nc2ccc(C(C)C)cc2)c(=O)c2c1sc1ccccc12` (stereo unspecified), the survival was 58% (active).

For the compound `CCc1ccc2oc(-c3cccc(NC(=O)c4ccc(-c5cccc([N+](=O)[O-])c5)o4)c3)nc2c1`, the survival is 58% (inactive).

`COc1ccccc1C(=O)Nc1nnc2n1CCS2`: the survival was 69% (inactive).

In the case of `CCOc1ccccc1CNS(=O)(=O)c1cnc(N)nc1`, the survival was 79% (inactive).

Regarding `COc1cc(OC)c(NC(=O)c2sc3nc4n(c(=O)c3c2C)CCCC4)cc1Cl`, the survival is 64% (inactive).

For the compound `CCOc1ccc(CNC(=O)c2cc3oc4ccccc4c3n2C)cc1`, the survival was 95% (inactive).

Take `CC1=C(C(=O)Nc2ccc(Cl)cc2)C(c2cccs2)n2nc(SCc3cccc(C)c3)nc2N1` (stereo unspecified): the survival was 88% (inactive).

As to `Cc1ccc(CNc2ncnc3c2c(-c2ccccc2)cn3-c2ccccc2)cc1`, the survival is 90% (inactive).

Turning to `COC(=O)c1ccc(Nc2nc(-c3ccccc3Cl)nc3ccccc23)cc1`, the survival is 21% (active).

As for `COCCc1nn2c(=O)cc(COC(=O)COc3ccccc3C)nc2s1`, the survival is 73% (inactive).

As for `Cc1ccc[n+](Cc2cnc(C)nc2N)c1`, the survival was 83% (inactive).

With `CC(=O)c1c(C)oc2c(Cl)cc(NS(=O)(=O)c3cc(C)c(C)cc3C)cc12`, the survival was 157% (inactive).

On to `COc1cc(CN(C(=O)c2oc3ccccc3c2C)C2CCS(=O)(=O)C2)cc(OC)c1OC` (stereo unspecified), for which the survival was 55% (inactive).

Consider `CCOc1ccc(NC(=O)Cn2nc3c(cc2=O)CC(C)CC3)cc1` (stereo unspecified), for which the survival is 98% (inactive).

As for `COc1ccc(C(=O)N(Cc2ccco2)Cc2ccc(C)o2)cc1`, the survival is 71% (inactive).

With `COc1ccc(C(C)=O)cc1CSc1nc(NCc2ccc(Cl)cc2)c2ccccc2n1`, the survival was 8% (active).

For `Cn1nc(C(=O)NCc2cccc(Cl)c2)c2c1-c1ccccc1SC2`, the survival is 74% (inactive).

Consider `O=C(N/N=C/c1ccccc1)C(O)c1ccccc1` (stereo unspecified), for which the survival is 95% (inactive).

Consider `CCOC(=O)CSc1ncnc2c1c(-c1ccccc1)cn2-c1ccc(OC)cc1`, for which the survival is 60% (inactive).

Take `Cc1cc(N2CCN(C)CC2)nc2ccc(NC(=O)c3ccc(C(C)(C)C)cc3)cc12`: the survival was -3% (active).

On to `CC1(C)CC(=O)C2=C(C1)NC1=C(C(=O)CC(C)(C)C1)C2c1ccc2c(c1)OCO2`, for which the survival was 96% (inactive).

In the case of `O=C(Cc1ccccc1)N(Cc1cccnc1)c1nc2ccc(Cl)cc2s1`, the survival was 72% (inactive).

Take `COC(=O)C(C)(C)Sc1nnc2c(n1)[nH]c1c(C)cc(C)cc12`: the survival is 55% (inactive).

As for `COc1cccc(NC(=O)CC(C)S(=O)(=O)c2ccc3c(c2)NC(=O)CO3)c1` (stereo unspecified), the survival is 115% (inactive).

Consider `COC(=O)c1cccc(CN2C(=O)SC(Nc3ccc(C)cc3)C2=O)c1` (stereo unspecified), for which the survival was 50% (inactive).

Turning to `COC(=O)c1ccc2c(=O)n(CCCCCC(=O)NCc3ccc(Cl)cc3)c(=O)[nH]c2c1`, the survival is 74% (inactive).

`CCc1cccc(NC(=O)CSc2n[nH]c(-c3ccccc3Cl)n2)c1`: the survival is 66% (inactive).

As for `Cc1ccc(NC(=O)CCSc2nc(-c3ccco3)cc(C(F)(F)F)n2)cc1F`, the survival is 48% (inactive).

`Cc1cc(C(C)(C)C)oc1C(=O)N(CC(=O)NC1CCCC1)c1ccc(F)cc1`: the survival is 77% (inactive).

Consider `COc1ccccc1N1CCN(C(CNC(=O)C(=O)NCCCN(C)C)c2cccnc2)CC1` (stereo unspecified), for which the survival is 61% (active).

`O=C(CSc1cn(CC(=O)N2CCOCC2)c2ccccc12)Nc1ccccc1C(F)(F)F`: the survival is 65% (inactive).

Regarding `CCCCOC(=O)c1ccc(NC(=O)Cc2coc3ccc(C(C)C)cc23)cc1`, the survival was 69% (inactive).

With `CCN(CC)c1cc(C)c2cc(NC(=O)c3ccccc3Cl)ccc2n1`, the survival is 55% (inactive).

As to `O=C(NCc1cccs1)c1ccc(Cn2c(SCc3ccc(F)cc3)nc3cccnc32)cc1`, the survival is 84% (inactive).

Take `COc1ccc(OC)c(-c2cc(C(=O)Nc3ccc(C)c(C)c3)no2)c1`: the survival was -1% (active).

With `COc1ccc(CNC(=O)c2cc3ccccn3n2)cc1OC`, the survival was 79% (inactive).

Consider `Cc1ccc(NC(=O)Cn2c(=O)c(C(F)(F)F)nc3ccccc32)cc1C`, for which the survival was 60% (inactive).

Regarding `CCc1nn2c(=O)cc(COC(=O)c3ccccc3NC(=O)COc3ccc(C)c(C)c3)nc2s1`, the survival is 87% (inactive).

Turning to `O=C(CSc1ncc(-c2ccccc2)[nH]1)Nc1ccccc1`, the survival is 64% (inactive).

On to `CC(C)c1cc(C(=O)NCc2ccccc2)no1`, for which the survival was 54% (inactive).

`CC(C)c1ccc(OCC(=O)NC(Cc2c[nH]c3ccccc23)C(=O)O)cc1` (stereo unspecified): the survival is 42% (active).

Regarding `O=C(c1ccc(Cl)cc1)N1CCC(c2ccncc2)CC1`, the survival is 87% (inactive).

In the case of `CCN(CC)C(=O)c1sc(NC(=O)C2c3ccccc3Oc3ccccc32)c(C(=O)OC(C)C)c1C`, the survival was 30% (active).

As for `Cc1ccc(-n2c(=O)c3c(c4cc(C)ccc4n3C)n(CC(=O)N3CCCC3)c2=O)cc1`, the survival is 71% (inactive).

As to `CCn1cc(CNC(=O)c2cc(-c3ccc(C)cc3)nc3ccc(Br)cc23)c(C)n1`, the survival was 40% (active).

As to `CCn1c(SCc2ccccc2)nnc1-c1cccnc1`, the survival was 75% (inactive).

With `CCc1cccc(NC(=O)COc2cc(=O)n(CC)c3ccccc23)c1`, the survival was 115% (inactive).

With `COc1ccc2cc(-c3nc(Cl)c4c5c(sc4n3)CCCC5)c(=O)oc2c1`, the survival was 76% (inactive).

As for `Cc1ccc(C)c(OCCn2c(CCNC(=O)C3CCCCC3)nc3ccccc32)c1`, the survival is 59% (inactive).
